PNC inhibitor: inhibitors of perinucleolar compartment assembly. AID 2417. 3.1% of 140,000 active. PC3M PTB-GFP, PNC prevalence imaging, 16 h; active compounds read low. activity change (PNC), negative = inhibition, % at 10 µM;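 active = readout at or below -70, meaning at least 70% loss of cells showing the perinucleolar compartment, a nuclear body marking cancer cells; inconclusive = readout between -30 and a set limit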;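 note: plate controls were DMSO wells for no effect and camptothecin positive control wells for full effect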
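Read-out is percentage of cells bearing a perinucleolar compartment, from automated 20x imaging of fixed, Hoechst-stained PC3M PTB-GFP cells. Cells were seeded 4 h, then exposed 16 h to compound (23 nl of library stock) in duplicate plates.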
HPGD inh: blocks human HPGD enzyme activity; AID 894; 4.3% of 150,000 active; Potency, µM, for inactives: at the highest dose activity change, negative = inhibition, hits mostly inhibitors; purified HPGD, NADH fluorescence kinetic, PGE2 substrate; note: potency is the fitted concentration of half-maximal effect
Target sequence (P15428 whole entry, looked up): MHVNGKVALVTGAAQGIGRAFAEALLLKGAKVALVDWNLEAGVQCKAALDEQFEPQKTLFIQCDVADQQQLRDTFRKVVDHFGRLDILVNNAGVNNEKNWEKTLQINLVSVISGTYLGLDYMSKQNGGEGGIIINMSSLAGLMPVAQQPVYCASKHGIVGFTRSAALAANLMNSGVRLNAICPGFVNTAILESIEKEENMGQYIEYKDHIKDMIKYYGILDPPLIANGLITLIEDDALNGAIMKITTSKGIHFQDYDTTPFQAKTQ
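20 nM HPGD preincubated 15 min at room temperature with compound in 50 mM Tris-HCl pH 8, 0.01% Tween 20. Started with 1 mM NAD+ and 30 uM prostaglandin E2; NADH fluorescence (360/450 nm) read 5 times over 30-s intervals, last minus first.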
ALDH1A1 inh: blocks purified human ALDH1A1 activity; P00352; Purified ALDH1A1, NADH fluorescence, propionaldehyde substrate; Potency, µM (doses to about 75.3 µM), for inactives: at the highest dose activity, negative = inhibition, hits mostly inhibitors; 7.3% of 220,000 active; AID 1030;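 note: potency is the fitted concentration of half-maximal effect; plate controls were no enzyme wells and a reference inhibitor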
Numbers without * were called inactive; ? = inconclusive; . = no result shown; [ ] = dose if it differs, or a comment. Compounds with a hit are over-represented: about 11% of the library has one in this group of screens. Unless noted, calls come from the whole dose curve; as a rule, active = well fitted inhibition curve with a large enough effect (not every such curve was filed as active); inconclusive = small, poorly fitted or top-dose-only effect, or another doubt; inactive = no such curve, though single readings can be large or run the other way. Unless noted, % is set by controls: 0 for no effect and ±100 for the full control effect.

SMILES	PNC inhibitor	HPGD inh	ALDH1A1 inh
Cc1ccc(C(=O)NC(=S)NNS(=O)(=O)c2ccc(C)cc2)cc1	?	16µM*	-11%
COP(=S)(OC)Oc1ccc([N+](=O)[O-])cc1	.	-6%	20µM*
CC1CCCC(C)N1c1nnc(NC(=O)Cn2c(=O)oc3ccccc32)s1 (configuration not stated)	65	-8%	?
CNC(=O)[C@H]1C[C@@H]1[C@H](NP(=O)(c1ccccc1)c1ccccc1)c1ccccc1	.	-8%	1%
Cn1c(=O)cc(OCCCC(=O)N2CCC3(CC2)OCCO3)c2ccccc21	?	-27%	?
CC12CN3CC(C)(CN(C1)C3c1cccnc1)C2=O (configuration not stated)	-3	1%	-2%
N#Cc1c(/N=C/C2C(=O)NC(=S)NC2=O)sc2c1CCCC2	.	.	22µM*
COc1cc2c(cc1-c1cc3cc4ccoc4cc3oc1=O)OCO2	.	-10%	224%
CNC(=O)Oc1ccc2c(c1)C(=O)c1ccccc1CO2	-7	-23%	11µM*
C/C(=N/OC(=O)N(C)C)c1ncc(C(F)(F)F)cc1N1CCOCC1	-84*	?	?
O=C(O)/C=C\C(=O)O	.	-2%	7%
c1ccc(CCN2CCC(N3CCN(c4ccccc4)CC3)CC2)cc1	-100*	11%	1%
O=C(COc1ccccc1)N1CCN(Cc2c[nH]c3ccccc23)CC1	24	0%	10%
Cc1cc(C=C2C(=O)NC(=O)NC2=O)c(C)n1-c1ccc2c(c1)OCO2	-20	-10%	?
OCC(CBr)(CBr)CBr	.	-9%	18µM*
O=C(COc1ccc(S(=O)(=O)N2CCCCC2)cc1)N1CCN(Cc2ccccc2)CC1	?	2%	?
C[C@H]1CN(C2CCC(C#N)(c3ccc(F)cc3)CC2)CC[C@@]1(C(=O)O)c1ccccc1 (some centres not stated)	.	2%	-8%[20.9 µM]
CCOC(=O)c1c(C)n(COCCO)c2ccc(O)cc12	?	-20%	2%
CCCCCc1cc(O)c2c(c1)OC(C)(C)[C@@H]1CCC(C(=O)O)=C[C@H]21	.	.	-4%
CC(C)NC(C)C	.	-8%	2%
O=P(Oc1ccccc1)(Oc1ccccc1)C(Nc1ccccc1)c1ccccc1 (configuration not stated)	-26	-9%	-11%
CN(CCC(=O)O)C1=Nc2ccc(Cl)cc2C(c2ccccc2)=[N+]([O-])C1	.	-5%	7%[13.5 µM]
COc1ccccc1CN1CC[C@@]2(CCCN(C(=O)Oc3ccccc3)C2)C1	.	-7%	?
O=C(Oc1ccccc1)N1CCC2(CC1)CN(C(c1ccccc1)c1ccccc1)C2	.	-7%	?
O=C1c2ccccc2-c2c1nc1c([n+]2[O-])CCCC1	14	-13%	?
SMILES	PNC inhibitor	HPGD inh	ALDH1A1 inh
COc1cc2c3cc1Oc1cc(ccc1O)C[C@@H]1c4c(cc(OC)c(O)c4Oc4ccc(cc4)C[C@H]3N(C)CC2)CCN1C	-97*	-10%	-3%
CCOC(=O)N1CCN(C(=O)c2ccc3c(=O)n(CCC4=CCCCC4)c(=S)[nH]c3c2)CC1	?	-14%	7.9µM*
CN(C)C(Cc1ccccc1)C(=O)c1ccc(-c2ccccc2)cc1 (configuration not stated)	-14	-27%	?
CC1=CCCC2C1(C)CCC(C)C2(C)CC/C(C)=C/C[n+]1cn(C)c2c(N)ncnc21 (configuration not stated)	.	-7%	18µM*
CCOC(=O)N(c1ccccc1)P1(=S)OCCO1	21	?	?
Cc1cc([N+](=O)[O-])ccc1N	.	-9%	?
O=c1c2ccccc2[nH]c(=S)n1-c1cccnc1	.	.	10%
CCCCC/C=C\C/C=C\C/C=C\CCCCC(=O)NCCc1ccc(O)c(O)c1	.	-3%	-5%
CN1[C@@H]2CC[C@H]1CC(O[C@@H](c1ccccc1)c1ccc(Cl)cc1)C2 (some centres not stated)	.	-4%	5%
N#CC(C#N)=NNc1ccc(OC(F)(F)F)cc1	.	-27%	2.8µM*
COc1ccc(C(C)=O)cc1CC(C(=O)c1ccc(C)c(C)c1)N(C)C (configuration not stated)	17	5%	-5%
N#CC(C#N)=Cc1ccc(-c2ccccc2F)o1	-3	-3%	8.9µM*
C=CCN1C(=O)NC(=O)/C(=C/c2ccc(N(C)C)c(Br)c2)C1=O	.	.	13µM*
CCCCn1c(O)c(C(CC)=NCCN2CCCCC2)c(=O)[nH]c1=O	-89*	-10%	?
COP(=O)(OC)/C(C=O)=N/Nc1ccc([N+](=O)[O-])cc1	.	.	-1%
COc1cc(CN2CCSCC2)cc(OC)c1OC	-9	-9%	?
CC1=C2C(=O)[C@@H]3[C@@H](CC=C4C[C@@H](O)CC[C@@]43C)[C@H]2CC[C@@]12O[C@H]1C[C@H](C)CN[C@H]1[C@@H]2C	.	-6%	5%[13.5 µM]

Screens deposited in PubChem by National Center for Advancing Translational Sciences (NCATS).
